# Measurements as given in PubChem BioAssay.
# Calls of active or inactive are those of the source.
# Assays:
# [1] = test system: Human papillomavirus type 1a protein E7 (residues 44-93); assay: HPV1a E7 fragment binders on microarrays, primary screen, biochemical, small-molecule microarray, residues 44-93, 635 nm fluorescence (AID 1108); conditions: small-molecule microarray binding, fluorescence 635 nm; higher = more signal;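 note: E7 fragment applied at 1 µg/mL in TBST for 1 h at 4 C; score combines spot fluorescence with its signal to noise ratio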
# [2] = modulators of HCV replicon luciferase signal, primary screen, HCV replication inhibitor project, Huh7 cells, luciferase reporter (AID 1109); conditions: 48 h, higher = more signal;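 note: huh7 hepatoma cells harbouring a luciferase neomycin HCV replicon reporter; luciferase luminescence as measure of HCV replicon replication; test concentration not given here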
# [3] = target: Left-right determination factor 2 (Homo sapiens) (UniProt O00292); assay: LEFTY2 binders on small-molecule microarrays, primary screen, biochemical, small-molecule microarray, 635 nm fluorescence scan (AID 1110); conditions: LEFTY2 binding, higher = more signal
# Left-right determination factor 2 (Homo sapiens), sequence (O00292 whole entry, looked up): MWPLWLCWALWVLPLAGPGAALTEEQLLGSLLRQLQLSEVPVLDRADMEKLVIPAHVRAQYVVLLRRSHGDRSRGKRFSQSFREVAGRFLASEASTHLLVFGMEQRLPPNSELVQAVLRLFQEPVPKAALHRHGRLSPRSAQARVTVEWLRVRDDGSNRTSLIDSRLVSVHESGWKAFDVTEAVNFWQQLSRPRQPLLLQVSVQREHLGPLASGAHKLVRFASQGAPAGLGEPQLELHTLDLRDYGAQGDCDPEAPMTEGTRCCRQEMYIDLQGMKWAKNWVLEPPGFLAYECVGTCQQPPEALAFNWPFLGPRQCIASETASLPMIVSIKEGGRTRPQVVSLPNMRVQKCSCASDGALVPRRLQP
# [4] = target: Calmodulin-1 (Homo sapiens) (UniProt P0DP23); assay: CALM1 binders on microarrays, EGTA buffer, profiling panel, biochemical, small-molecule microarray, Cy5-labelled CALM1 (AID 1111); conditions: Cy5-CALM1 binding fluorescence, higher = more signal;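 note: labelled calmodulin applied in Tris saline Tween buffer holding calcium plus EGTA and DTT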
# [5] = target: Calmodulin-1 (Homo sapiens) (UniProt P0DP23); assay: calcium-bound CALM1 binders on microarrays, profiling panel, artefact control for SMM control-protein annotation, biochemical, small-molecule microarray, Cy5-labelled CALM1, plus calcium (AID 1112); conditions: Cy5-CALM1 binding fluorescence, higher = more signal;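 note: score merges spot fluorescence with signal to noise from triplicate slides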
# [6] = small-molecule microarray binders of probe aWnt5a, primary screen, biochemical, biotinylated probe, 635/667 nm fluorescence (AID 1113); conditions: higher = more signal;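 note: score merges 667 nm fluorescence intensity with signal-to-noise per printed feature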
# [7] = small-molecule microarray binders of probe aShh, primary screen, biochemical, biotinylated probe, 635/667 nm fluorescence (AID 1114); conditions: higher = more signal;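 note: probe is biotin-labelled aShh protein from a stem cell growth factor screen; measures binding of labelled protein to compounds printed on the slide; score merges feature fluorescence at 667 nm with signal-to-noise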
# [8] = small-molecule microarray binders of probe aNog, primary screen, biochemical, biotinylated probe, 635/667 nm fluorescence (AID 1115); conditions: higher = more signal;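 note: probe is biotinylated aNog protein used at 0.15 µg/mL for 1 h at 4 C; z-score combines 667 nm fluorescence of each spot with its signal to noise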
# [9] = target: Torsin-1A-interacting protein 1 (Homo sapiens) (UniProt Q5JTV8); assay: LAP1 binders from COS7 cell lysate, primary screen, small-molecule microarray, 635/667 nm fluorescence (AID 1116); conditions: COS7-hLAP1 lysate binding, 635 nm fluorescence, higher = more signal
# Torsin-1A-interacting protein 1 (Homo sapiens), sequence (Q5JTV8 whole entry, looked up): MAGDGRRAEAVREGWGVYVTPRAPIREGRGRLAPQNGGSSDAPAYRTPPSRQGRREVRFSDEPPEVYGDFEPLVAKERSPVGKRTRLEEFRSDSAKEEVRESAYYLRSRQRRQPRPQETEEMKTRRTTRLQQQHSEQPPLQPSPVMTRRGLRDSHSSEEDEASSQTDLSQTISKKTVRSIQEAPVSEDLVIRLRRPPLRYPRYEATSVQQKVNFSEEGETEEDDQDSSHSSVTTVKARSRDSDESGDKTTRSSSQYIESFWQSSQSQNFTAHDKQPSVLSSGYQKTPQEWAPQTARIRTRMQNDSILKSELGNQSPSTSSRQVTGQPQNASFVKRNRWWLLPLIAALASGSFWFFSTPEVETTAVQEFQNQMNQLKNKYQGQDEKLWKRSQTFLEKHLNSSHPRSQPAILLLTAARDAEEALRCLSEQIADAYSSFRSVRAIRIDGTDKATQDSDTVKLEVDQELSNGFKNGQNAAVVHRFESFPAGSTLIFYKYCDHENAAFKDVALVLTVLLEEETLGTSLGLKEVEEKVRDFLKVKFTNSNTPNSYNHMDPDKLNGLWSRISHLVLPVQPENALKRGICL
# [10] = target: Alpha-bungarotoxin (Bungarus multicinctus) (UniProt P60615); assay: alpha-bungarotoxin binders on microarray, profiling panel, artefact control for SMM control protein annotation, biochemical, small-molecule microarray, Alexa647 label, 635/667 nm fluorescence (AID 1117); conditions: alpha-BTX-A647 binding fluorescence, higher = more signal
# Alpha-bungarotoxin (Bungarus multicinctus), sequence (P60615 whole entry, looked up): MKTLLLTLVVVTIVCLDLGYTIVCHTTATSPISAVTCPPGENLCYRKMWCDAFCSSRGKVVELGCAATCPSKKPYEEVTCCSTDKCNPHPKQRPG
# [11] = target: Albumin (Bos taurus) (UniProt P02769); assay: bovine serum albumin binders on microarray, profiling panel, artefact control for SMM control protein annotation, biochemical, small-molecule microarray, Alexa647 label, 635/667 nm fluorescence (AID 1118); conditions: BSA-A647 binding, fluorescence 635 nm, higher = more signal;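 note: score merges 667 nm emission intensity and signal-to-noise per printed compound spot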
# Albumin (Bos taurus), sequence (P02769 whole entry, looked up): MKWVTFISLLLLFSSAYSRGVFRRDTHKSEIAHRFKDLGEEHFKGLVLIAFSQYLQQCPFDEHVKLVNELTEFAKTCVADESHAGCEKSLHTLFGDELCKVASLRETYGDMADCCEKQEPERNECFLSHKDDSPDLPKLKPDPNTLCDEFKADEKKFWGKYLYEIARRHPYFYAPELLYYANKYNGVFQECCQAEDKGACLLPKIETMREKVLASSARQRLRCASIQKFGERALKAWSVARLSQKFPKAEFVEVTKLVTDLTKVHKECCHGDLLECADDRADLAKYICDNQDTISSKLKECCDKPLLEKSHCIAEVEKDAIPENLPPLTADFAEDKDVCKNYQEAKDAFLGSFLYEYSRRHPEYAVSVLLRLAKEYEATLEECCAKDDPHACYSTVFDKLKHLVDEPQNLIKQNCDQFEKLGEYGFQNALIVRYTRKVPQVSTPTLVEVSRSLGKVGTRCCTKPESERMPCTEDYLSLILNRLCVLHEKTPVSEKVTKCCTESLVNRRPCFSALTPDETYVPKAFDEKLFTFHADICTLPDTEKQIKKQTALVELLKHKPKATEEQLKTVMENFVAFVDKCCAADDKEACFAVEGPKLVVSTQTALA
# [12] = small-molecule microarray binders of probe aXIP, primary screen, biochemical, NeuroSMM set, 635/667 nm fluorescence (AID 1119); conditions: higher = more signal, called active from +8 up or from −8 down;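 note: probe is the protein aXip251-270 applied at 1 µg/mL to compound-printed slides; binding of probe to printed compounds measured as 667 nm fluorescence plus signal to noise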
# [13] = small-molecule binders of probe aNOTCH3, primary screen, biochemical, small-molecule microarray, 635/667 nm fluorescence (AID 1120); conditions: higher = more signal;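 note: probe is a biotin-tagged antibody raised against NOTCH3 rather than NOTCH3 protein; score merges spot fluorescence near 667 nm with spot signal to noise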
# [14] = small-molecule binders of probe aNOTCH2, primary screen, biochemical, small-molecule microarray, 635/667 nm fluorescence (AID 1121); conditions: higher = more signal;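 note: score merges feature fluorescence read at 667 nm with its signal to noise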
# [15] = target: Carbonic anhydrase 2 (Homo sapiens) (UniProt P00918); assay: CAII small-molecule binders, profiling panel, biochemical, small-molecule microarray, Alexa647-labelled CAII (AID 1122); conditions: CAII-A647 binding fluorescence, higher = more signal
# [16] = COS7 lysate on small-molecule microarray, probe aHis, 635 nm (AID 1123); conditions: COS7 cell lysate, fluorescence, higher = more signal;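 note: z-score combines 667nm fluorescence intensity with signal-to-noise per printed compound spot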
# [17] = compound binding in COS7 lysate, probe aLAP1, primary screen, cell lysate, small-molecule microarray (AID 1124); conditions: probe aLAP1, fluorescence, higher = more signal;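 note: lysate comes from COS7 cells expressing LAP1 and is applied at 0.3 µg/mL; score merges spot fluorescence near 667 nm with signal-to-noise over triplicate slides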
# [18] = test system: Sam68 (KHDRBS1); assay: Sam68 small-molecule binders, primary screen, biochemical, small-molecule microarray, 635 nm fluorescence (AID 1125); conditions: small-molecule microarray binding, higher = more signal;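 note: score merges 667 nm channel intensity with signal to noise over triplicate slides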
# [19] = test system: Chordin-like protein 2 (CHRDL2); assay: CHRDL2 small-molecule binders, primary screen, biochemical, small-molecule microarray, 635 nm fluorescence (AID 1126); conditions: small-molecule microarray binding, fluorescence 635 nm; higher = more signal;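 note: printed compound slides probed with Chrdl2 protein at 4 µg/mL for 1 h at 4 C; score merges 667 nm emission intensity with signal to noise over three replicate slides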
# [20] = target: Concanavalin-A (Canavalia ensiformis) (UniProt P02866); assay: ConA small-molecule binders, primary screen, artefact control for SMM control protein annotation, biochemical, small-molecule microarray, Alexa647 label, 635 nm (AID 1127); conditions: ConA-A647 binding fluorescence, higher = more signal;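 note: z combines 667 nm emission intensity with signal-to-noise across three replicate slides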
# Concanavalin-A (Canavalia ensiformis), sequence (P02866 whole entry, looked up): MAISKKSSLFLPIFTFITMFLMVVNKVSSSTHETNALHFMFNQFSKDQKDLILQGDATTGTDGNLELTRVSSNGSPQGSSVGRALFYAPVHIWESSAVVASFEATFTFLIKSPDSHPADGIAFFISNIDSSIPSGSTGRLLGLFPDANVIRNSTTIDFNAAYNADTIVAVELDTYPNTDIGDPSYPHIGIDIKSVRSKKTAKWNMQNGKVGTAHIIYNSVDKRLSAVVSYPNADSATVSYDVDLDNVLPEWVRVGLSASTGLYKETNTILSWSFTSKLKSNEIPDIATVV
SMILES,composite z-score [1],z-score [2],composite z-score [3],composite z-score [4],composite z-score [5],composite z-score [6],composite z-score [7],composite z-score [8],composite z-score [9],composite z-score [10],composite z-score [11],composite Z-score [12],composite z-score [13],composite z-score [14],composite z-score [15],composite z-score [16],composite z-score [17],composite z-score [18],composite z-score [19],composite z-score [20]
NCCCC[C@@H]1NC(=O)[C@H]2C[C@@H](C(=O)O)[C@@H](c3cccc(OCCO)c3)N2C1=O,1.4,-1.56,1.53,0.441,-0.197,0.0017,0.166,1.33,1.07,2.12,0.294,1.71 (inactive),0.526,-0.0106,0.396,2.88,0.521,1.29,1.39,1.1
C=CCC(OC(C)=O)[C@@H]1[C@@H](N(Cc2cccc3ccccc23)C(=O)c2ccc(C)cc2)c2cc(OCCCO)ccc2N1C(=O)c1ccc2ccccc2n1 (stereo not given in full),-0.139,-0.614,-0.0457,-0.388,-0.195,-0.147,-0.341,-0.555,0.482,1.46,0.526,-0.104 (inactive),0.366,0.0239,0.246,0.72,0.158,0.478,0.618,-0.202
[N-]=[N+]=NCc1ccccc1C[C@@]1(C(=O)O)N=C(c2ccc(OCCCO)cc2)O[C@@H]1c1ccccc1CN=[N+]=[N-],1.39,-1.84,0.219,0.973,-0.0107,0.0676,0.0121,-0.56,0.74,1.27,0.516,0.259 (inactive),0.244,-0.0716,0.573,0.0091,0.0036,1.31,-0.0541,1.11
COCCOC(=O)N1C(=O)[C@@]2(c3cc(C#CCC(C(=O)OC)C(=O)OC)ccc31)[C@H](C(=O)N1CCc3cc(OC)c(OC)cc3C1)[C@H]1C(=O)O[C@H](c3ccccc3)[C@H](c3ccccc3)N1[C@@H]2c1ccc(O)cc1,1.4,-0.649,1.17,0.442,-0.406,0.0718,0.0326,-0.537,0.965,0.906,-0.129,0.131 (inactive),0.23,-0.0715,0.213,1.72,0.617,1.17,1.05,0.919
COc1ccc([Si](C)(C)[C@H]2[C@H](CCn3cc([C@H](O)c4ccccc4)nn3)O[C@@]3(C(=O)N(C)c4c(Br)cc(C)cc43)[C@@H]2C)cc1,-0.0087,-4.19,0.285,0.0287,-0.0094,-0.124,0.0796,-0.411,0.088,0.14,-0.628,1.94 (inactive),-0.259,-0.103,-0.149,-0.215,-0.112,0.0516,0.182,0.005
CN1C(=O)C2C(C1=O)C1C=C(c3ccc(CO)cc3)C2C(c2cccs2)N1C (stereo not given),0.104,0.706,-0.112,1.47,0.312,-0.1,-0.0553,-0.12,2.17,1.86,0.935,0.891 (inactive),-0.0044,-0.146,0.76,0.784,1.08,0.47,-0.125,1.18
C=C(CCCC)C(=O)CC[C@H](OC(=O)c1cccnc1)c1ccc(CO)o1,1.07,-1.26,1.16,0.223,-0.183,-0.0462,0.191,-0.116,0.706,0.542,0.133,0.0385 (inactive),0.19,-0.0323,0.555,1.07,1.06,1.3,0.608,1.1
CC(=O)c1ccc(C(O)C2C=CC3C(=O)N(C)C(=O)C3N2NC(=O)OC(C)(C)C)cc1 (stereo not given),0.955,-0.859,0.237,2.2,1.19,0.0279,0.207,1.7,0.486,2.12,1,-0.331 (inactive),0.103,0.119,0.885,2.61,0.366,1.29,-0.971,1.17
